“And” between values parts separate entries of the source, which are not always exact repeats. Identical values can stand only once. Out of some 16,000 compounds screened, about 5,700 (36%) were called active. About 24% were inconclusive and are not listed. This is one part of the list. A number with no mark means an inactive call. Calls follow the shape of the dose curve; as a rule, active = well fitted curve in the direction sought with a large enough effect; inconclusive = small, poorly fitted or top-dose-only effect, or effect the other way; inactive = no such curve, though single readings can be large or run the other way.
Molecular target: Cytochrome P450 1A2 (Homo sapiens) (UniProt P05177)
Sequence (P05177 whole entry, looked up): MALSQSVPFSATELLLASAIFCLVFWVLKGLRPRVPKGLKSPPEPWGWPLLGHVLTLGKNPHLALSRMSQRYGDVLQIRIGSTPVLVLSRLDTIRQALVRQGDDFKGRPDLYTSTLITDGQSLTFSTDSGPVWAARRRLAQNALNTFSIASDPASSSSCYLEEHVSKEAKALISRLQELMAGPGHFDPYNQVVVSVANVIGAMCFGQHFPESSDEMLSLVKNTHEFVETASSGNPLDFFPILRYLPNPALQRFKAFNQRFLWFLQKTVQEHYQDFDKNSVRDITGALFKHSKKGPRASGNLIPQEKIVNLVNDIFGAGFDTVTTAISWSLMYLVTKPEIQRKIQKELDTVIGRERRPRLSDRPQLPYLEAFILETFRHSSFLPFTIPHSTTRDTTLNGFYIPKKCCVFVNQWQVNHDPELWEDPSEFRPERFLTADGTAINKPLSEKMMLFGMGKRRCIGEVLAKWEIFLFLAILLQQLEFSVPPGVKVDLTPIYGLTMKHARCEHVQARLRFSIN
Experiment: Cytochrome panel assay with activity outcomes
Conditions: recombinant CYP, pro-luciferin dealkylation, luminescence, p450-cyp1a2; series mostly up to 57.1 µM; activity, negative = inhibition: at the top concentration
Method: The P450 gene superfamily is involved in the metabolism and clearance of xenobiotics. This assay used various human CYP P450 isozymes to measure the dealkylation of various pro-luciferin substrates to luciferin. The luciferin is then measured by luminescence after the addition of a luciferase detection reagent. Pro-luciferin substrate concentration in the assay was equal to its KM for its CYP P450 isozyme. Inhibitors and some substrates limit the production of luciferin, and decrease measured luminescence.
NCGC Assay Protocol Summary:
1, Reagent, 2 uL, Isozyme and Pro-Luciferin
2, Library compounds, 23 nl, 40 uM to 0.24 nM dilution series
3, Controls, 23 nl, Isozyme specific inhibitor
4, Reagent, 2 uL, NADPH regeneration solution
5, Incubation time, 60 min, Isozyme specific temperature
6, Reagent, 4ul, Detection reagent
7, Incubation time, 20 min, Isozyme specific temperature
8, Detection, 1 sec, ViewLux luminescent read
The luciferase-based P450-GloTM Screening Systems were obtained from Promega (Madison, WI) for CYP 1A2 (V9770), CYP 2C9 (V9790), CYP2 C19 (V9880), CYP 2D6 (V9890), and CYP 3A4 Luciferin-PPXE (V9910) and were adapted for 1,536-well microplates and an automated protocol. The control compounds furafylline for 1A2 (F124), sulfaphenazole for CYP 2C9 (S0758), ketoconazole for CYP 2C19 (K1003), quinidine for 2D6 (Q3625), and ketoconazole for 3A4 (K1003) were purchased from Sigma Aldrich (St. Louis, MO). Recombinant P450 enzymes were obtained from baculovirus constructs expressed in insect cells (BD/Gentest).
Medium-binding white solid Kalypsys plates used. Mixtures kept on ice. 1A2: 10 nM 1A2, 100 uM Luc-ME, 100 mM KPO4; 2C9: 10 nM 2C9, 100 uM Luc-H, 25 mM KPO4; 2C19: 5 nM 2C19, 10 uM Luc-H EGE, 50 mM KPO4; 2D6: 5 nM 2D6, 30 uM Luc-ME EGE, 100 mM KPO4; 3A4: 10 nM, 25 uM Luc-PPXE. All amounts are reflected in their final concentration, working concentration is 2x.
NADPH regeneration solution: 1.3 mM NADP+, 3.3 mM glucose-6-phosphate, 3.3 mM MgCl2, 0.4 U/mL glucose-6-phosphate dehydrogenase for all isozymes, 200 mM KPO4 for 3A4. Mixture prepared at RT but kept on ice during automated run.
RT incubation in auxilliary plate hotel for 1A2, 2D6, and 3A4; 37C for 2C9 and 2C19.
Keywords: P450, CYP1A2, CYP2C19, CYP2C9, CYP2D6, CYP3A4, Luciferase, MLSMR, MLSCN, NIH Roadmap, qHTS, NCGC
% is scaled to controls: 0 for no effect and ±100 for the full control effect.

Question: How did the “activity, negative = inhibition” value turn out when `Cc1ccc(C(=O)N2CCN(C3c4cccc5cccc(c45)C3NS(=O)(=O)c3ccccc3)CC2)cc1` (configuration not stated) was run?
Answer: -17.6%

Question: For `COC(=O)C1CC1C(NC(=O)[C@H]1CCCCN1)c1ccccc1` (some centres not stated), which “activity, negative = inhibition” value is on record?
Answer: -23.3%

Question: For `COC(=O)N1CCC2(CC1)CN(c1ccccc1)C2`, which “activity, negative = inhibition” value is on record?
Answer: -5.68%

Question: `CC[C@@H](c1ccccc1)n1c(=O)n2n(c1=O)[C@H]1[C@H](O)[C@H]3O[C@@H]3/C(=N/OC/C=C(\C)CCC=C(C)C)[C@@H]1CC2` was tested. Which activity, negative = inhibition did it give?
Answer: -18.9% [at 11.4 µM]

Question: With `CN(C)c1ncc2nc(-c3ccccc3)c(=O)n(CCc3ccccc3)c2n1` as the compound, how does the AC50 read?
Answer: 20 µM (active)

Question: With `Cc1ccc(N=Nc2c(N)n(-c3ccccc3)[nH]c2=O)cc1` as the compound, how does the AC50 read?
Answer: 2.82 µM (active)

Question: With `CN1CCN(c2ncnc3ccc(-c4ccc(C(=O)N(C)C)cc4)cc23)CC1` as the compound, how does the “activity, negative = inhibition” value read?
Answer: -11.4%

Question: For `O=S(=O)(N/N=C/c1ccc2c(c1)OCCO2)c1ccc(Cl)cc1`, which AC50 is on record?
Answer: 11.2 µM (active)

Question: Which “activity, negative = inhibition” value does the source give for `CCC(C)C1NC(=S)N(C2CCCCC2)C1=O` (configuration not stated) here?
Answer: -15.6%

Question: How did the AC50 turn out when `COc1ccc(Oc2ncc3nc(-c4cc(F)cc(F)c4)c(=O)n(C)c3n2)cc1` was run?
Answer: 3.16 µM (active)

Question: How did the AC50 turn out when `CN(C)Cc1ccccc1-c1nc(NCc2cccs2)c2ccccc2n1` was run?
Answer: 1 µM (active)

Question: For `COc1cccc(Cn2c(=O)c(-c3cccc(C#N)c3)nc3cnc(Nc4ccccc4)nc32)c1`, which “activity, negative = inhibition” value is on record?
Answer: 0.136%

Question: For `CC(=O)OC[C@@H]1O[C@H](C/C=N\OC[C@@H](O)COCc2ccco2)C=C[C@@H]1OC(C)=O`, which “activity, negative = inhibition” value is on record?
Answer: 1.52% [at 11.4 µM]

Question: Which AC50 does the source give for `CNC(=O)c1c(I)c(C(=O)NCC(=O)Nc2c(I)c(C(=O)O)c(I)c(C(=O)NCCO)c2I)c(I)c(N(C)C(C)=O)c1I` here?
Answer: inactive

Question: How did the AC50 turn out when `CC1=NS(=O)(=O)c2cc(Cl)ccc2N1` was run?
Answer: 3.16 µM (active) and 2 µM (active)

Question: For `COc1ccc(CONS(=O)(=O)c2ccc(NC(C)=O)cc2)cc1Cl`, which AC50 is on record?
Answer: 14.1 µM (active)

Question: For `COc1cc(NC(=O)Cc2c(C(=O)O)[nH]c3ccccc23)cc(OC)c1OC`, which “activity, negative = inhibition” value is on record?
Answer: -4.11%

Question: How did the AC50 turn out when `CCCN(CCC)C(=O)[C@@H](CCC(=O)O)NC(=O)c1ccccc1` was run?
Answer: inactive

Question: How did the “activity, negative = inhibition” value turn out when `Cc1ccc(S(=O)(=O)c2nc(S(=O)(=O)c3ccc(C)cc3)c(NCc3ccco3)s2)cc1` was run?
Answer: -0.958%

Question: Which “activity, negative = inhibition” value does the source give for `Cc1ccc(NC(=O)C2CC(=O)n3c(nc4ccccc43)N2)cc1` (configuration not stated) here?
Answer: -8.21%

Question: Which AC50 does the source give for `Cc1noc(C)c1-c1cc(NCc2cccs2)ncn1` here?
Answer: 0.794 µM (active)

Question: For `c1ccc2c(-n3ccnc3)nc(-c3ccoc3)nc2c1`, which AC50 is on record?
Answer: 0.501 µM (active)

Question: `c1ccc(-c2ccc(N3CC[C@@]4(CCCNC4)C3)cc2)cc1` was tested. Which AC50 did it give?
Answer: 12.6 µM (active)

Question: With `Cc1ccc(NC(=O)N/C=C/c2ccc(Cl)cc2)cc1` as the compound, how does the “activity, negative = inhibition” value read?
Answer: -22.5%

Question: Which AC50 does the source give for `CCCCNC(=O)C(=O)NC(C)CCc1ccccc1` (configuration not stated) here?
Answer: 15.8 µM (active)

Question: With `CCNc1ncc2nc(C)c(=O)n(CCC#N)c2n1` as the compound, how does the AC50 read?
Answer: 12.6 µM (active)

Question: With `Cc1cc(C(=O)NNCc2ccccc2)no1` as the compound, how does the AC50 read?
Answer: 12.6 µM (active)

Question: `C[C@H]1[C@H](C)OC(=O)C[C@H](O)C[C@H](O)C[C@H](O)CC[C@H](O)[C@H](O)CC(=O)C[C@H](O)[C@H](C(=O)O)[C@H](O)C[C@H](O[C@@H]2O[C@@H](C)[C@H](O)[C@@H](N)[C@@H]2O)C=CC=CC=CC=CCCC=CC=C[C@@](C)(O)[C@H]1O` was tested. Which activity, negative = inhibition did it give?
Answer: 12.4% [at 11.4 µM]

Question: With `CCN(CC)C[C@@H](O)CN1CCCCc2nc(C)c(C)cc21` as the compound, how does the activity, negative = inhibition read?
Answer: -9.64% [at 11.4 µM]

Question: How did the AC50 turn out when `COc1ccc(CNc2ncnc3ccc(-c4ccccc4OC)cc23)c(OC)c1` was run?
Answer: 3.16 µM (active)

Question: For `C/C(CCN1CCc2nc(-c3ccccc3)c(-c3ccccc3)cc2C1)=N\OC[C@@H](O)[C@@H]1O[C@@H]2OC(C)(C)O[C@@H]2[C@H]1O`, which activity, negative = inhibition is on record?
Answer: -5.51% [at 11.4 µM]

Question: Which “activity, negative = inhibition” value does the source give for `CC(C)C(NS(=O)(=O)c1cccc2nsnc12)C(=O)N1CCc2ccccc2C1` (configuration not stated) here?
Answer: -21.9%

Question: Which activity, negative = inhibition does the source give for `COc1ccc(OC[C@@H](CO)OC)cc1` here?
Answer: -13.3% [at 11.4 µM]

Question: With `C[C@H](NC[C@H](O)CP(=O)(O)Cc1ccccc1)c1ccc(Cl)c(Cl)c1` as the compound, how does the “activity, negative = inhibition” value read?
Answer: -7.11%

Question: How did the AC50 turn out when `COc1cccc(-c2nc(NC3CCNCC3)c3ccccc3n2)c1` was run?
Answer: 12.6 µM (active)

Question: With `CO[C@@H]1COC(=O)[C@@H](CCSC)NC(=O)C/C=C\[C@@H](C)COC(=O)CCC[C@H]1C` as the compound, how does the activity, negative = inhibition read?
Answer: 0.608% [at 11.4 µM]

Question: With `N#CC1=C(SCC(N)=O)NC2=C(C(=O)c3ccccc32)C1c1ccc(Cl)cc1` (configuration not stated) as the compound, how does the AC50 read?
Answer: 0.631 µM (active)

Question: How did the AC50 turn out when `O=C(N/N=C/c1cccc([N+](=O)[O-])c1)c1cc2c(ccc3ccccc32)o1` was run?
Answer: 0.355 µM (active)

Question: How did the “activity, negative = inhibition” value turn out when `O=C(c1csnn1)N1CCC2(CCCN(Cc3ccccc3)C2)CC1` was run?
Answer: -7.35%

Question: With `Cc1ccc(NC(=O)c2cc(Cl)nc3ccccc23)cc1` as the compound, how does the AC50 read?
Answer: 2 µM (active)

Question: `Cc1ccc2nc(NC(=O)COC(=O)CSc3nc(C)cc(C)n3)sc2c1` was tested. Which AC50 did it give?
Answer: 0.891 µM (active)

Question: For `COc1ccc(/C=C(/C(=O)Nc2ccccc2C(=O)NC(C)C)c2ccccc2)cc1`, which AC50 is on record?
Answer: 15.8 µM (active)

Question: Which “activity, negative = inhibition” value does the source give for `Cc1ccc(-c2c(C)sc(NC(=O)C3C4CCC(O4)C3C(=O)O)c2C(=O)OC(C)C)cc1` (configuration not stated) here?
Answer: -13.6%

Question: `CN(C)c1oc(-c2ccccc2)nc1C#N` was tested. Which AC50 did it give?
Answer: 3.16 µM (active)

Question: For `O=C(O)CCSc1ncnc2nc[nH]c12`, which activity, negative = inhibition is on record?
Answer: -3.4% [at 11.4 µM]

Question: How did the AC50 turn out when `Cc1nc2c(O)cccc2c(=O)[nH]1` was run?
Answer: 15.8 µM (active)

Question: With `O=C(Nc1ccc(OC(=O)c2cccnc2)cc1)c1cccnc1` as the compound, how does the “activity, negative = inhibition” value read?
Answer: -22.8%
